# Test results as given in PubChem BioAssay (NCI).
# About 83,000 compounds went through this panel and 20% of them were active in at least one assay; those are over-represented in the sample as a whole.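 The endpoint reported here, percent growth, reads 100 for growth as untreated, 0 for no net growth and -100 for all cells dead.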 The source made the active and inactive calls. The calls were made as follows: active = growth percent below 10; inactive = the rest.
# System: EKVX NSCLC
# Experiment: NCI-60 one-dose screen, 48 h (100 = growth as untreated, 0 = no growth, -100 = all killed)
# Conditions: 10 µM unless noted
row,Compound,growth
1,O=c1oc2ccc(Br)cc2c(=O)n1-c1ccc(F)cc1F,39% (inactive)
2,O=c1c2cc(F)cc(Cl)c2sc2c(Cl)nc3ccccc3c12,97.9% (inactive)
3,O=C(CCN1C(=O)c2ccccc2C1=O)Nc1ccc(Cl)cc1,88.2% (inactive)
4,O=c1oc2ccc(Cl)cc2c(=O)n1-c1ccc(Cl)cc1F,9.78% (active)
5,O=C(Nc1ccc(F)cc1F)c1cc(Cl)ccc1O,34.2% (inactive)
6,O=c1oc2ccc(I)cc2c(=O)n1-c1ccc(Cl)cc1F,9.47% (active)
7,CC1=C(C(=O)OCC2CCN(C(=O)OC(C)(C)C)CC2)[C@@H](c2cccc(C#N)c2)C2=C(CC(C)(C)CC2=O)N1,63.7% (inactive)
8,COc1cccc(/C=C/C(=O)c2c(C)nc3ccccc3c2/C=C/c2ccccc2)c1OC,50.8% (inactive)
9,O=c1oc2ccc(F)cc2c(=O)n1-c1ccc(F)cc1F,93.5% (inactive)
10,O=C1c2cc(I)ccc2Oc2cc([N+](=O)[O-])ccc2N1c1ccc(Cl)cc1F,93.5% (inactive)
11,O=c1oc2ccc(-c3ccc(F)cc3F)cc2c(=O)n1-c1ccc(Cl)c(C(F)(F)F)c1,55.4% (inactive)
12,COc1ccc(/C=C/C(=O)c2c(C)nc3ccccc3c2/C=C/c2ccccc2)cc1O,90.3% (inactive)
13,O=c1oc2ccc(-c3ccc(F)cc3F)cc2c(=O)n1-c1cccc(C(F)(F)F)c1,13.5% (inactive)
14,COc1ccc(OC)c(/C=C/C(=O)c2c(C)nc3ccccc3c2/C=C/c2ccccc2)c1,79.4% (inactive)
15,O=C(CCc1nnc2sc(COc3ccccc3)nn12)c1nc2ncccc2[nH]1,102% (inactive)
16,O=C(COc1cc(O)c2c(=O)cc(-c3ccccc3)oc2c1)Nc1ccccc1,103% (inactive)
17,O=C(CCc1nnc2sc(-c3ccc(Cl)cc3Cl)nn12)c1nc2ncccc2[nH]1,-26.2% (active)
18,O=C1c2cc(Cl)ccc2Oc2cc([N+](=O)[O-])ccc2N1c1ccc(F)cc1F,108% (inactive)
19,O=C(CCc1nnc2sc(Cc3ccccc3Cl)nn12)c1nc2ncccc2[nH]1,94.6% (inactive)

row,Compound,growth
1,Nc1ccc(-c2nn3c(CCC(=O)c4nc5ncccc5[nH]4)nnc3s2)c(O)c1,98% (inactive)
2,O=C(c1ccccc1)N(CCc1ccc(Cl)cc1)C(=S)N(C(=O)c1ccccc1)c1ccccc1,102% (inactive)
3,C#CCn1cc(C=C2C(=O)N(C)C(=O)N(C)C2=O)c2cc(Cl)ccc21,98.1% (inactive)
4,O=C(Nc1ccc(I)cc1F)c1cc(Br)ccc1O,6.95% (active)
5,Cc1nc2ccccc2c(/C=C/c2ccccc2)c1C(=O)/C=C/c1ccc(Cl)cc1,39.9% (inactive)
6,O=C(Nc1ccc(F)cc1F)c1cc(Br)ccc1O,8.29% (active)
7,O=C1NC(=S)NC(=O)C1=Cc1cn(Cc2cn(Cc3cccc4ccccc34)nn2)c2ccccc12,96.4% (inactive)
8,COc1c(B(O)O)cccc1-c1nc2ccc3n[nH]c(F)c3c2c2c1CCCC2,93% (inactive)
9,COc1c(B(O)O)cccc1-c1nc2ccc3[nH]ncc3c2c2c1C1CCC2C1 (stereo not drawn),101% (inactive)
10,O=C(c1ccccc1)N(C(=S)NCCc1ccc(Cl)cc1)c1ccc(Cl)cc1,83.5% (inactive)
11,O=C(Nc1ccc(I)cc1F)c1cc(F)ccc1O,5.82% (active)
12,CC1=C(C(=O)OCC2CCN(C(=O)OC(C)(C)C)CC2)[C@H](c2cccc(Br)c2)C2=C(CC(C)(C)CC2=O)N1,49.4% (inactive)
13,O=c1oc2ccc(F)cc2c(=O)n1-c1ccc(Br)cc1F,7.09% (active)
14,O=c1oc2ccc(I)cc2c(=O)n1-c1ccc(I)cc1F,9.77% (active)
15,O=c1oc2ccc(I)cc2c(=O)n1-c1ccc(F)cc1F,59.2% (inactive)
16,Cn1cc([C@@H]2Nc3ccc4[nH]ncc4c3[C@H]3[C@H]4CCC(C4)[C@H]32)c(C(F)(F)F)n1,67.1% (inactive)
17,O=C(Nc1ccc(Cl)cc1F)c1cc(Br)ccc1O,9.24% (active)
18,O=c1oc2ccc(Cl)cc2c(=O)n1-c1ccc(I)cc1F,11.4% (inactive)
19,O=C(Nc1ccc(I)cc1F)c1cc(Cl)ccc1O,7.55% (active)
